Screening results (PubChem BioAssay)
Shown are actives, neighbours in structure and some others; about 3.5% of the full set was active somewhere.
FBW7 activator = FBW7 E3 ligase activators, primary screen, biochemical, AlphaScreen, human; AlphaScreen FBW7–phospho-cyclin E peptide binding, activator screen; normalized activity (activation), % at 26.1 µM; 650,000 tested, 0.13% active; in the data active means normalized activity above about 1.9%;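 further: purified mutant Fbw7 with reduced substrate affinity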
MITF primary = MITF inhibitors, primary screen, biochemical, AlphaScreen, human; Microphthalmia-associated transcription factor (Homo sapiens), O75030; AlphaScreen MITF homodimerization, bead proximity signal; inhibition, % at 2.6 µM; 650,000 tested, 0.91% active; AID 1259374, 2018; in the data active means inhibition above about 50%
TEAD-YAP block = TEAD-YAP interaction inhibition, primary screen, TEAD-YAP interaction inhibitor project, luminescence, HEK-TIYL cells; TEAD-Gal4/YAP UAS-luciferase luminescence; inhibition, % at 9.12 µM; 640,000 tested, 1.4% active; AID 1259422, 2018; in the data active means inhibition above about 32%
GPR151 ag = activators of human GPR151, primary screen, cell-based, PathHunter beta-arrestin, luminescence; AID 1508602, 2020; 650,000 tested, 1% active; activation, % at 11.2 µM; PathHunter beta-arrestin GPR151 cells; G-protein coupled receptor 151 (Homo sapiens), Q8TDV0; in the data active means activation above about 4.9%
Target sequence (Q8TDV0 whole entry, looked up): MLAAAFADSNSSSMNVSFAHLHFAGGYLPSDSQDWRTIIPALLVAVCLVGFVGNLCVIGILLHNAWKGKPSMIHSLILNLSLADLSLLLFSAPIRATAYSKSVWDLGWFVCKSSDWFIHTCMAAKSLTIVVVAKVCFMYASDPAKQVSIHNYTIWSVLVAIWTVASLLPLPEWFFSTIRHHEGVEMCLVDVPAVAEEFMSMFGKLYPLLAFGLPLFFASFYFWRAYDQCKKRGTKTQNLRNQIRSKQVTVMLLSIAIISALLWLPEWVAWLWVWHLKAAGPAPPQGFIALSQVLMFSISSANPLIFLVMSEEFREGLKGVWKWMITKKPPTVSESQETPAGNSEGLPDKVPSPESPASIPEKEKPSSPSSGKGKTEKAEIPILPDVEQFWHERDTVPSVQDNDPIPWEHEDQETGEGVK
MITF inh conf = MITF inhibitors, retest of hits, confirmation, biochemical, AlphaScreen, triplicate | 4,700 tested, 16% active | inhibition, % at 2.6 µM | AlphaScreen MITF homodimerization, biotin/His-MITF beads | shares compounds with MITF primary;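 active means inhibition above a cutoff derived from the DMSO control wells, cut at about 28% in these data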;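 further: inhibitors lower the bead chemiluminescence by keeping MITF from dimerizing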
AlphaScreen DR = AlphaScreen optical interference compounds, dose response, counter-screen, biochemical, HTS; shares compounds with MITF primary; AlphaScreen optical interference counterscreen, cell-free; IC50, µM; 480 tested, 6% active; AID 1259373, 2018; call rule not given here
AlphaScreen intf2 = AlphaScreen optical interference compounds, counter-screen for MITF inhibitor project, biochemical, triplicate. LysRS AlphaScreen counterscreen, signal interference. inhibition, % at 2.6 µM. shares compounds with MITF primary. 4,700 tested, 7.6% active;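 active means inhibition above a cutoff derived from the DMSO control wells, cut at about 30% in these data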
Large screens that a line does not name were inactive (follow-up assays come after a bar, where shown).

CCOC(=O)c1[nH]ncc1CN1CCN(Cc2ccc(OC)cc2F)C(CCO)C1 (centres undefined)	none
CS(=O)(=O)Nc1ccc(-c2cnc3cccc(N(C(=O)c4ccccn4)C(=O)c4ccccn4)c3c2)cc1	MITF primary 65.6 | MITF inh conf 35.9 | AlphaScreen intf2 54.5
COc1ccc(CNC(=O)N2CCC(c3nnc(C(C)C)o3)CC2)cc1	none
O=C(CN1C(=O)C2C3C=CC(C3)C2C1=O)N(CCc1ccccc1)Cc1ccccc1 (centres undefined)	none
CCN1CCN(CCOc2cccc(C(C)=O)c2)CC1	MITF primary 66 | MITF inh conf inactive | AlphaScreen intf2 inactive
O=[N+]([O-])c1cc(C=Nc2ccc(N3CCOCC3)cc2)c(O)c([N+](=O)[O-])c1	MITF primary 74.5 | MITF inh conf 83.3 | AlphaScreen DR inactive | AlphaScreen intf2 inactive
O=C(NC1CC1)c1ccc(-c2ccc(C(=O)NCCOc3ccccc3)s2)cc1	none
Cc1[nH]c2ccccc2c1SCCNC(=O)c1ccncc1	MITF primary 62 | MITF inh conf inactive | AlphaScreen intf2 inactive
COC(=O)c1c(NC(=O)COc2ccc(C(C)C)c(C)c2)sc2c1C(C(=O)OC)CC2 (centres undefined)	none
c1ccc(N2CCCC2=Nc2ccncc2)cc1	MITF primary 68 | MITF inh conf inactive | AlphaScreen intf2 inactive
c1cncc(CNc2ccnc(Nc3ccc(N4CCOCC4)cc3)n2)c1	none
Cc1ccc(NC(=O)CSc2nnc(NC(=O)c3ccccc3[N+](=O)[O-])s2)cc1	none
O=C1CC(=O)Nc2cc(S(=O)(=O)NC3CCCCC3)ccc2N1	none
COc1ccccc1C(=O)Nc1ccccc1-c1nnn(CC(N)=O)n1	MITF primary 92.8 | MITF inh conf inactive | AlphaScreen intf2 inactive
N#Cc1ccccc1CNCc1ccc(Cl)cc1	MITF primary 51.6 | MITF inh conf inactive | AlphaScreen intf2 inactive
Cc1cccc(CN2CCC(C(=O)NC(C)C)CC2)c1	MITF primary 77 | MITF inh conf inactive | AlphaScreen intf2 inactive
CCOc1ccc2[nH]cc(C(=O)NCc3ccc(OC)cc3)c(=O)c2c1	none
Cc1n[nH]c(C)c1CCC(=O)N/N=C/c1c(O)ccc2ccccc12	none
O=C(CNCc1ccccc1Cl)Nc1ccc(C(=O)N2CCCCC2)cc1	MITF primary 71.7 | MITF inh conf inactive | AlphaScreen intf2 inactive
CCN1CCN(CCCOc2cccc(Oc3ccccc3)c2)CC1	MITF primary 69 | MITF inh conf inactive | AlphaScreen intf2 inactive
COC(=O)C1=CN(CC2CCCO2)C=C(C(=O)OC)C1c1cccc(O)c1 (centres undefined)	none
CN1CCN(CC(=O)Nc2c3c(nc4ccccc24)CCCC3)CC1	MITF primary 60.2 | MITF inh conf inactive | AlphaScreen intf2 inactive
COc1cccc(CN2CCN(C(=O)c3ccc(F)cc3)CC2)c1	MITF primary 60 | MITF inh conf 52 | AlphaScreen DR inactive | AlphaScreen intf2 inactive
CS(=O)(=O)N(CC(=O)Nc1cccc(F)c1)c1ccc2c(c1)OCO2	MITF primary 64.2 | MITF inh conf inactive | AlphaScreen intf2 inactive
Cc1ccc(C)c(N(CC(=O)NCc2ccccc2C)S(=O)(=O)c2ccccc2)c1	none
COc1ccc(CN2CCN(Cc3ccccc3F)CC2)cc1OC	MITF primary 79 | MITF inh conf inactive | AlphaScreen intf2 inactive
CC1CN(CCOc2ccc(Cl)cc2Br)CC(C)O1 (centres undefined)	none
O=C(CC1Nc2ccccc2NC1=O)Nc1cccc(Cl)c1 (centres undefined)	MITF primary 64.5 | MITF inh conf inactive | AlphaScreen intf2 inactive
CCC(C)c1ccccc1OCCCCN1CCNCC1 (centres undefined)	MITF primary 70 | MITF inh conf inactive | AlphaScreen intf2 inactive
CCOC(=O)CN1C(=O)C(O)(CC(=O)c2ccc(C(C)(C)C)cc2)c2ccccc21 (centres undefined)	none
COc1cccc(-c2ccccc2NC(=O)C2CCN(C3CCSCC3)CC2)c1	none
O=[N+]([O-])c1cccc(N(CC2CO2)S(=O)(=O)c2ccccc2)c1 (centres undefined)	MITF primary 51 | MITF inh conf inactive | AlphaScreen intf2 inactive
O=c1[nH]c(-c2ccco2)nc2sc3c(c12)CCCC3	MITF primary 81 | MITF inh conf 69 | AlphaScreen DR inactive | AlphaScreen intf2 inactive
